Test results: PubChem BioAssay (NCATS)
Inconclusive results are not listed. Where a call stands in place of a potency, no number is given. Activity calls are given as the source filed them. Calls come from the whole dose curve; as a rule, active = well fitted inhibition curve with a large enough effect; inconclusive = small, poorly fitted or top-dose-only effect; inactive = flat fitted curve, though single readings scatter.

Assay: qHTS for Inhibitors of Plasmodium falciparum (7G8) proliferation (AID 504316); note: nearly all actives have a fitted effect of over 65% in size
Details: P. falciparum 7G8 in erythrocytes, SYBR Green DNA, 72 h; series mostly up to 6.7 µM
Method in brief: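 Erythrocytes infected with P. falciparum line (0.3% parasitemia, 2.5% hematocrit final) incubated with compounds 72 h at 37 °C, 5% CO2; SYBR Green lysis buffer added, fluorescence read next day. Normalized to 0.29 uM artemisinin and DMSO.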
Potency is the fitted concentration of half-maximal effect.

Structure (SMILES) | Potency
COC(=O)N1CCc2cc(OC)c(OC)cc2C1Cc1ccc(OC)cc1 (stereo not given) | inactive
COC(=O)C1=C(C(=O)OC)[C@@H]2Nc3ccccc3[C@@]23C[C@@H](C(=O)OC)N(C(=O)c2ccco2)C3=N1 | inactive
COC(=O)N[C@@H](c1cccc(C)c1)C(C(C)=O)C(=O)OC (stereo not given in full) | inactive
COC(=O)c1ccccc1S(=O)(=O)N1CCc2nc(COc3ccccc3)c3c(c2C1)CO[C@@H](C)C3 | inactive
CCCCC1=CC2=CC(=O)C(C)(OC(=O)CC)C(=O)C2=CN1CCc1c[nH]c2ccccc12 (stereo not given) | inactive
CCN1C(=O)[C@@H]2[C@H]3[C@H](O)[C@H](O)CC(=NO[C@@H](C)c4cc(-c5c(C)cc(C)cc5C)no4)[C@@H]3CC[C@H]2C1=O | inactive
C=CCN1C=C2C(=O)C(C)(OC(=O)c3cnc4ccccc4n3)C(=O)C=C2C=C1/C=C/COC (stereo not given) | inactive
COC(=O)CCC(=O)OC1(C)C(=O)C2=CN(Cc3ccc(OC)cc3)C(c3ccc(OC)cc3)=CC2=C(Br)C1=O (stereo not given) | inactive
COC(=O)C1=C(C(=O)OC)[C@@H]2N(C)c3ccc(OC)cc3[C@@]23C[C@@H](C(=O)OC)N(S(=O)(=O)c2cccs2)C3=N1 | inactive
COC(=O)N[C@@H](c1ccccc1)[C@]1(C(=O)OC)CCCC1=O | inactive
CCN1C(=O)N[C@@H](c2cccs2)C(C(=O)OC)=C1C | inactive
COC(=O)[C@@H](NC(=O)N1CCc2nc(-c3ccc(OC)cc3C)c3c(c2C1)CO[C@@H](c1ccccc1)C3)C(C)C | 1690 nM (active)
COC(=O)CCC(=O)OC1(C)C(=O)C=C2C=C(C3CC3)N(C3CCCCC3)C=C2C1=O (stereo not given) | inactive
COC(=O)[C@]1(C)C=C[C@@H](C)[C@H](c2ccccc2Br)N1C(=O)C(F)(F)F | inactive
CCOC(=O)N1C2=NC(C(=O)OC)=C(C(=O)OC)[C@@H]3N(C)c4ccc(OC)cc4[C@]23C[C@H]1C(=O)OC | inactive
C[C@@H](c1ccccc1)N1C(=O)[C@@H]2[C@H]3[C@H](O)[C@H](O)CC(=NNC(=O)OCc4ccccc4)[C@@H]3CC[C@H]2C1=O | inactive
CCCNC(=O)N1C2=NC(C(=O)OC)=C(C(=O)OC)[C@@H]3Nc4ccccc4[C@]23C[C@H]1C(=O)OC | inactive
CC=Cc1cc2ccccc2c2c(C(=O)OC)c(C(=O)OC)c(C(=O)OC)n12 | inactive
COC(=O)C1=C(C(=O)OC)[C@@H]2Nc3ccccc3[C@@]23C[C@@H](C(=O)OC)N(C(=O)c2ccc(Br)cc2)C3=N1 | inactive
CC1(OC(=O)C2CCCC2)C(=O)C=C2C=C(c3ccsc3)N(c3ccc(CO)cc3)C=C2C1=O (stereo not given) | inactive

Structure (SMILES) | Potency
C=CCOC(=O)N[C@H](C(C(=O)OC)=C(C)NCc1ccccc1)c1ccc(C)cc1 | inactive
COC(=O)C1=C(C)N(Cc2ccco2)C(=O)N[C@@H]1c1ccco1 | inactive
C=CCN1c2ccccc2[C@]23C[C@@H](C(=O)OC)N(C(=O)COCc4ccccc4)C2=NC(C(=O)OC)=C(C(=O)OC)[C@H]13 | inactive
COC(=O)CCCC1=CC2=C(c3ccccc3)C(=O)C(C)(OC(=O)C3CCCC3)C(=O)C2=CN1C1CCCC1 (stereo not given) | inactive
CCCCc1nc2c(c3c1C[C@H](C)OC3)CN(S(=O)(=O)c1ccc(Cl)c3nonc13)CC2 | inactive
CC#CCN1c2ccccc2[C@]23C[C@@H](C(=O)OC)N(C(C)=O)C2=NC(C(=O)OC)=C(C(=O)OC)[C@H]13 | inactive
C=C(C(C)=O)C(O)c1cccs1 (stereo not given) | inactive
CC(C)(C)OC(=O)NCCCC1=CC2=CC(=O)C(C)(OC(=O)c3cccs3)C(=O)C2=CO1 (stereo not given) | inactive
COC/C=C/C1=CC2=CC(=O)C(C)(OC(=O)c3cnc4ccccc4n3)C(=O)C2=CN1CCOC (stereo not given) | inactive
COC(=O)C1=C(C(=O)OC)[C@@H]2N(C)c3ccc(OC)cc3[C@@]23C[C@@H](C(=O)OC)N(S(=O)(=O)c2ccc4c(c2)OCCN4C)C3=N1 | inactive
CCCCC1=CC2=C(c3ccco3)C(=O)C(C)(OC(=O)c3ccc(OC)cc3)C(=O)C2=CN1CCc1c[nH]c2ccccc12 (stereo not given) | inactive
O=C(NS(=O)(=O)c1ccc(F)cc1)O[C@@H]1C(=O)c2cc(Br)ccc2O[C@H]1c1ccc2c(c1)OCO2 | inactive
CCCCC1=CC2=C(c3ccco3)C(=O)C(C)(OC(=O)c3ccc(OC)cc3)C(=O)C2=CN1C1CCCC1 (stereo not given) | inactive
COC(=O)CCC(=O)OC1(C)C(=O)C2=CN(C(CO)CO)C(c3ccc(OC)cc3)=CC2=C(Br)C1=O (stereo not given) | inactive
CC(=O)C1=C(C)N(Cc2ccccc2)C(=O)N[C@H]1c1ccco1 | inactive
COC(=O)[C@@]1(C=C2c3ccc(F)cc3[C@@H](OC)[C@@H]2C)[C@@H]2CC=C[C@@H]21 | inactive
COC/C=C/C1=CC2=CC(=O)C(C)(OC(=O)c3cnc4ccccc4n3)C(=O)C2=CN1Cc1ccc2c(c1)OCO2 (stereo not given) | inactive
CCCC[C@]12Cc3cc(OC)c(OC)cc3[C@H](O1)C1=C(O2)C(=O)c2ccccc2C1=O | 1510 nM (active)
COC(=O)CCC(=O)OC1(C)C(=O)C2=CN(c3ccccc3)C(c3ccc(OC)cc3)=CC2=C(Br)C1=O (stereo not given) | inactive
COC/C=C/C1=CC2=CC(=O)C(C)(OC(=O)c3cnc4ccccc4n3)C(=O)C2=CN1C1CCCC1 (stereo not given) | inactive
